# About 530 (24%) of roughly 2,200 compounds were called active.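 The calls were made as follows: active = inhibition above a set limit at one or more concentrations of the dose series; inactive = inhibition under that limit at every dose.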 Only a sample is shown. Measured potencies and affinities stand elsewhere.
# Experiment: S. Typhimurium nonspecific reporter signal inhibition – Salmonella Typhimurium, GFP fluorescence, counter-screen for PhoP regulon inhibitor project, dose response (AID 2401);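 also: S. typhimurium with Mg-insensitive nmpC-GFP reporter grown at 10 µM Mg2+; drop in reporter fluorescence reflects general culture growth inhibition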
# Settings: 4 h; series mostly up to 150 µM
row,SMILES,outcome
1,CC(=O)c1sc(NC(=O)COc2ccc([N+](=O)[O-])cc2)nc1C,inactive
2,CCOC(=O)C1=C(C)NC(=O)NC1c1ccsc1 (stereo unspecified),inactive
3,O=C1c2ccccc2C(=O)N1c1cccc(-c2csc(Nc3ccc4c(c3)OCO4)n2)c1,inactive
4,COC(=O)Cn1cc(C(=O)c2ccco2)c2ccccc21,inactive
5,COC(=O)c1sccc1NC(=O)c1csc2c1CCCC2,inactive
6,COCCNC(=O)CSCc1c(F)cccc1Cl,inactive
7,Cn1ncc(Br)c1C(=O)NCc1cccs1,inactive
8,CCOC(=O)c1cnc(SCC(=O)Nc2ccc(N3CCOCC3)c(Cl)c2)nc1N,inactive
9,CCOC(=O)N1CCC(NC(=O)CCC(=O)c2ccccc2)CC1,inactive
10,CNC(=O)c1ccc(-c2ccc(F)cc2)s1,inactive
11,CCCCOC(=O)CSc1nc2c(c(=O)[nH]c(=O)n2C)n1C/C=C(\C)Cl,inactive
12,CCCN(CCC)CCCNS(=O)(=O)c1ccc2c(c1)oc(=O)n2C,inactive
13,O=C1c2[nH]nc(-c3ccccc3O)c2C(c2ccc(F)cc2)N1Cc1ccco1 (stereo unspecified),inactive
14,COc1ccc(NC(=O)CSc2nnc(-c3cccs3)n2Cc2ccco2)cc1OC,inactive
15,COc1ccc(OC)c(C2C=C(C34CC5CC(CC(C5)C3)C4)NC(=S)N2)c1 (stereo unspecified),inactive
16,CCn1c(Cc2ccccc2)nnc1SCC(=O)Nc1ccc(S(N)(=O)=O)cc1,inactive
17,Cc1cc(C)nc(/N=C(\N)Nc2ccc(SC(F)F)cc2)n1,inactive
18,Cc1[nH][nH]c(=O)c1C(c1ccc(O)c([N+](=O)[O-])c1)c1c(C)[nH][nH]c1=O,inactive
19,CCCc1[nH][nH]c(=O)c1C(c1ccc(Br)cc1)C(C#N)C#N (stereo unspecified),inactive

row,SMILES,outcome
1,CN(CCC(=O)Nc1ccc(Br)cc1)Cc1ccccc1,inactive
2,CCCc1nc2c(o1)CC(CC(C)SCC)CC2=O (stereo unspecified),inactive
3,O=C(Nc1ccc(Cl)cc1)N1CC=CCC1,inactive
4,C/C(=N/NC(=O)Cc1cccn1C)c1ccccc1,inactive
5,Nc1ccc2nc(SCC(=O)Nc3ccc(N4CCOCC4)c(Cl)c3)sc2c1,inactive
6,COc1cccc(NS(=O)(=O)c2c(C)cc(C)cc2C)c1,inactive
7,COc1ccc(-c2ccc(C#N)c(SCC(=O)NCCc3ccccc3)n2)cc1OC,inactive
8,Cc1ccc(Nc2nc(Cl)nc(N(C)C#N)n2)cc1,inactive
9,c1csc(C2Nc3cccc4cccc(c34)N2)c1,inactive
10,Clc1ccc(OCCn2ccnc2)c2ccccc12,inactive
11,CCOCC(=O)Nc1ccc(F)c(F)c1,inactive
12,Cc1ncoc1C(=O)Nc1cccc(Cl)c1,inactive
13,COCCNC(=S)N(Cc1cccnc1)Cc1ccc(OC)c(OC)c1,inactive
14,O=C1NC(=O)C(=C2CCCCCC2)S1,inactive
15,Nc1cc(N2CCCCC2)c(Cl)cc1[N+](=O)[O-],inactive
16,Cc1ccc(N2C(=O)CC(Nc3ccccc3)C2=O)cc1 (stereo unspecified),inactive
17,COc1ccc(-c2nnc(SCCC(=O)O)n2-c2ccccc2)cc1,inactive
18,Nc1nc(-c2ccc3c(c2)OCCO3)cs1,inactive
19,Cc1ccc(C)c(NC(=S)NCCSc2ccc(Cl)cc2)c1,inactive

row,SMILES,outcome
1,CCc1cc2c(NCCC(=O)O)nc(C)nc2s1,inactive
2,CC(=O)Nc1ccc(-c2nnc(SCc3c(C)cc(C)cc3C)n2C)cc1,inactive
3,c1ccc(CSc2snnc2-c2ccccc2)cc1,inactive
4,CCn1c(SCC(=O)Nc2ccc3c(c2)oc2ccccc23)nnc1-c1ccc(N)cc1,inactive
5,NNC(=O)CNC(c1ccccc1)c1cc(Br)ccc1NC(=O)c1ccc(Br)cc1 (stereo unspecified),inactive
6,Cc1cccc(N2CCN(CC(=O)Nc3nccs3)CC2)c1C,inactive
7,FC(F)(F)c1cccc(NC(=S)NCCN2CCOCC2)c1,inactive
8,Cc1cc(C)cc(-n2c(C)cc(C=C(C#N)C#N)c2C)c1,inactive
9,CCOC(=O)C1=C(C)Nc2nc3ccccc3n2C1c1cccs1 (stereo unspecified),inactive
10,Cc1ccc(C(=O)Oc2cccc(NC(=O)c3cccs3)c2)cc1S(=O)(=O)N1CCOCC1,inactive
11,COc1c(Cl)cnn(-c2ccc(C)cc2)c1=O,inactive
12,CCc1c(C)c2cc(Cl)c(O)c(CN3CCCCC3)c2oc1=O,inactive
13,CCc1ccc(NC(=O)c2noc3c2CCc2ccccc2-3)cc1,inactive
14,C=CCOc1ccc(/C=N/NC(=O)CN(c2cc(Cl)ccc2OC)S(=O)(=O)c2ccc(C)c([N+](=O)[O-])c2)cc1,inactive
15,O=C(NCCc1cn2ccccc2n1)c1ccccc1F,inactive
16,Cc1nc(SCC(=O)NC(C)c2ccccc2)c2oc3ccccc3c2n1 (stereo unspecified),inactive
17,COc1ccc(C(=O)N2CCc3cc(OC)c(OC)cc3C2)cc1OC,inactive
18,Cc1ccc(S(=O)(=O)NNC(=O)c2ccc(O)cc2)cc1,inactive
